High-throughput results as filed in PubChem BioAssay.
CSC inhib: cancer stem cell viability inhibitors, primary screen, luminescence; inhibition, % at 7.5 µM; cancer stem cell-like cells viability; 1.1% of 300,000 active; in the data active = inhibition above about 75%; tested in HMLE shEcad cells
MPTP inh: mitochondrial permeability transition pore inhibitors, primary screen, biochemical, isolated mouse mitochondria, absorbance; Ca2+ swelling absorbance, 30 min; 1.4% of 360,000 active; inhibition, % at 10 µM;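 active = inhibition of 50% or more, scaled per plate between neutral and stimulator controls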;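 also: 0% = DMSO wells given calcium and 100% = 1 mM EGTA wells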
SKKanGAS inh: S. pyogenes SKKanGAS growth inhibitors in kanamycin, primary screen, streptokinase expression inhibitor project, SKKanGAS strain, BacTiter-Glo luminescence; 1.3% of 300,000 active; inhibition, % at 7.5 µM; 6 h;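 active = mean replicate score, as percent of positive control median, at least 50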;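 also: strain carries kanamycin resistance gene driven by streptokinase promoter and grows in 40 µg/ml kanamycin; loss of luminescence reflects streptokinase promoter inhibition or plain growth inhibition; 0% = median of DMSO wells and 100% = positive control at its reference dose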
Beta apoptosis: inhibitors of cytokine-induced beta cell apoptosis, primary screen, luminescence | INS-1E cytokine-induced death, ATP luminescence, 48 h; percent of positive-control rescue, neutral wells zero | protection from apoptosis, % (no concentration beside the values) | 0.8% of 300,000 active | AID 435005, 2010;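 active = Every replicate reaches about 75%, or at least half do and their mean reaches it too, limit read from the data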;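 also: 0% = cytokine-treated negative control wells and 100% = positive control rescue; higher means more ATP so stronger rescue from cytokine killing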
NR3A LBD binder: binders of NR3A ligand-binding domain, primary screen, biophysical, differential scanning fluorimetry, uHTS; Glutamate receptor ionotropic, NMDA 3A (GRIN3A) ligand-binding domain; NR3A LBD differential scanning fluorimetry, Tm shift; 0% = protein alone, 100% = glycine-bound protein; Tm shift relative to glycine control, % at 25 µM; 2.5% of 340,000 active;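 active = melting temperature shift of at least 10% of the positive control shift, at one fixed dose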
Mdm2-MdmX inh: inhibitors of human Mdm2-MdmX association, primary screen, cell-based, luminescence, split luciferase, SaOS-2, uHTS. 3% of 330,000 active. AID 485346, 2010. SaOS-2 split-luciferase Mdm2/MdmX complementation. inhibition, % at 8 µM;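 active = inhibition of at least 50% at 8 µM in the primary screen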
Target sequence (O15151 whole entry, looked up): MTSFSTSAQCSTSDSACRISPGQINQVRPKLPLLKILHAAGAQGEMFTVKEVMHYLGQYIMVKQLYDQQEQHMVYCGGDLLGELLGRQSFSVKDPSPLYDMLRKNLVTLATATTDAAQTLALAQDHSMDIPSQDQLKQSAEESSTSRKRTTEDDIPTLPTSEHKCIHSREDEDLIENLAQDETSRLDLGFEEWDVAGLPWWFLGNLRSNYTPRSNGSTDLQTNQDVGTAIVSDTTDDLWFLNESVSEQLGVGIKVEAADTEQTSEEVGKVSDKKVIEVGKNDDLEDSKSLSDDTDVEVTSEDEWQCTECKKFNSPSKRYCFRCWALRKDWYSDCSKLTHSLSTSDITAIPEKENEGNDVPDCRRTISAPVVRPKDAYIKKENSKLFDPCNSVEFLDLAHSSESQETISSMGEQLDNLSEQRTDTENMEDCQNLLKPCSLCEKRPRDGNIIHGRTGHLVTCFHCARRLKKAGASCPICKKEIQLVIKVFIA
Target sequence (Q00987 whole entry, looked up): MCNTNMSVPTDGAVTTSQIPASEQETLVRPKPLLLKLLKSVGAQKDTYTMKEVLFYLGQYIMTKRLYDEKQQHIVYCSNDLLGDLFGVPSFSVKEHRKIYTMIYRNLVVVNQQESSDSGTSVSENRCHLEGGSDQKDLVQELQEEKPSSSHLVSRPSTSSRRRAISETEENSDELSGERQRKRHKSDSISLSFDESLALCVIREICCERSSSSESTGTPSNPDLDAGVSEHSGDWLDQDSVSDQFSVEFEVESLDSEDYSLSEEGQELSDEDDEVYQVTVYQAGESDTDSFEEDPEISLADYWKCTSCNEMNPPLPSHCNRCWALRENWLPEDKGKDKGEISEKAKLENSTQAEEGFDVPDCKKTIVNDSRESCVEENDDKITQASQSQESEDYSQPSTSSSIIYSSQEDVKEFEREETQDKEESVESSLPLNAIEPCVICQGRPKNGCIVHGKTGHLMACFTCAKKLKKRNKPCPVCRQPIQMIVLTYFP
An asterisk follows results filed as active; · = not tested or not shown; ! = repeats disagree. A selection: hits, their analogues and other compounds. The true share with any hit is near 6.9%.

SMILES	CSC inhib	MPTP inh	SKKanGAS inh	Beta apoptosis	NR3A LBD binder	Mdm2-MdmX inh
COc1ccc(C2=NS(=O)(=O)N(C)C(C(=O)N3CCCCC3C)=C2)cc1 (stereo not drawn)	-5	-1	-1	-3	0	1
O=C(CNC(=S)N(Cc1ccccc1F)C1CCCCC1)NC1CC1	·	-1	-1	2	11*	6
Oc1ccc(-c2cnc(-c3ccc(O)cc3)nc2)cc1	98*	0	-10	-6	6	-122
O=C(N/N=C/c1ccc(-c2cccc([N+](=O)[O-])c2)o1)c1cccs1	-3	-1	-6	6	14*	6
O=C(Nc1ccc(S(=O)(=O)N2CCc3ccccc3C2)cc1)C1CCCO1 (stereo not drawn)	6	0	-6	5	5	4
CNc1ccc(/C=C/C(=O)c2ccc(C)cc2)cc1[N+](=O)[O-]	33	-1	0	2	21*	20
N=C1/C(=C/c2cccn2CCOc2ccccc2)C(=O)N=C2SC=C(c3ccccc3)N12	69	15	12	17	23*	41
COc1ccc(C)cc1NC(=O)CN1CCN(S(=O)(=O)c2ccc3ccccc3c2)CC1	-5	-1	·	-2	2	12
CCC(=O)Nc1cc2c3c(c1)CCN3C(=O)CC2	-6	-1	-3	-2	11*	9
Cc1sc2ccccc2c1CNC[C@H]1O[C@@H](n2cnc3c(N)ncnc32)[C@H](O)[C@@H]1O	·	-1	·	-7	0	-2
CC[C@H](C)[C@H](NC(N)=O)C(=O)NCCc1ccc(OC)c(OC)c1	-13	0	-4	-2	-1	-14
Nc1nc(Nc2ccc(Cl)cc2)nc2ccccc12	-3	3	·	28	39*	-129
COc1ccc(CNC(=O)c2ccc(-c3ccccc3)cc2)cc1	3	0	0	-3	-2	-43
Cc1ccccc1-c1nnc(SCc2ccccc2F)o1	3	2	39	5	10*	-222
COc1ccc(/C=N/NS(=O)(=O)c2ccc(C)cc2)cc1OC(=O)c1ccccc1	1	0	-4	-1	10*	8
COc1cccc(Nc2nc3ccc(OC)cc3s2)c1	29	-6	7	2	29*	-244
CC(C)(C)c1ccc(Cn2nnc3c(=O)[nH]c(C4CCCN(C(=O)c5cccs5)C4)nc32)cc1 (stereo not drawn)	79*	2	14	-3	-13	23
Cc1nn(-c2ccccc2)c(Cl)c1C(=O)Nc1nnc(C2CCCCC2)s1	6	0	13	6	0	13
CCn1c2ccccc2c2cc(NC(=O)c3cc(OC)cc(OC)c3)ccc21	84*	0	2	70	2	43
Cc1ccc(NC(=O)CCn2c(=O)c3cccn3c3ccccc32)cc1C	5	-3	5	2	-8	28
COc1ccc(CCNC(=O)C2CCN(S(=O)(=O)c3cccc4cccnc34)CC2)cc1OC	10	-1	-11	0	2	-2
O=c1cc(CO)oc(C(Nc2ccccn2)c2ccc(F)cc2)c1O (stereo not drawn)	-7	-1	-5	-14	0	-18
O=C(Nc1ccccc1)c1ccc(-c2ccccc2)s1	16	2	-4	-3	14*	-29
O=C(Cc1c(F)cccc1Cl)N/N=C/c1cccnc1	-12	0	17	-3	-1	15
O=C(/C=C/c1ccc(F)cc1)Nc1cc(S(=O)(=O)N2CCOCC2)ccc1N1CCCC1	7	0	3	3	-3	24
